Reference: PMC4552634, “A New Set of Chemical Starting Points with Plasmodium falciparum Transmission-Blocking Potential for Antimalarial Drug Discovery” (PLoS ONE, 2015)
Among all 13,000 compounds or so, about 3,200 (25%) showed an effect of 50% or more. This is one part of the list.

test system: P. falciparum stage V gametocytes; set-up: BacTiter-Glo ATP luminescence viability of purified stage V gametocytes in 384-well plates, per cent inhibition versus DMSO; details: 48 h, 5 µM; inhibitor

SMILES | % Inhibition
O=C(Nc1ccc(Cl)cc1)c1ccc(CN2CCCN(Cc3ccc(F)cc3)CC2)cc1 [TCMDC-136408] | 63.43%
O=C(COc1ccc(F)cc1)NC1CCN(c2ccnc3cc(Cl)ccc23)C1 (stereo not drawn) [TCMDC-133397] | -4.375%
N#Cc1ccc(CN2CCC(NC(=O)c3ccc(-c4nnc(-c5cccc6ccccc56)o4)cc3)CC2)cc1 [TCMDC-136131] | 6.646%
COc1cc(OC)cc(-c2nn(-c3ccc([N+](=O)[O-])cc3Cl)c(=S)n2CC2CCCO2)c1 (stereo not drawn) [TCMDC-135129] | 88.54%
N#Cc1ccc(N2CCN(Cc3ccc(-c4cccc(-c5nc6ccccc6[nH]5)c4)cc3)CC2)nc1.O=C(O)C(F)(F)F [TCMDC-133918] | 6.117%
Cc1cc(-c2nc3ccc(C(=N)N)cc3[nH]2)c(C)cc1-c1nc2ccc(C(=N)N)cc2[nH]1 [TCMDC-137798] | 92.7%
Cc1noc(C)c1-c1cccc(CNCc2cccc(-c3ccc(-c4nc5ccccc5[nH]4)s3)c2)c1.O=C(O)C(F)(F)F [TCMDC-133048] | 14.32%
CC(=O)c1ccc(NC(=O)C2c3ccccc3C(=O)N(CC(C)C)C2c2cccs2)cc1 (stereo not drawn) [TCMDC-124757] | 58.39%
O=C(CCc1cccnc1)Nc1cccc(-c2ccc(-c3nc4ccc(C(F)(F)F)cc4[nH]3)cc2)c1 [TCMDC-132148] | -27.41%
C=CCN(c1nc(NC)nc(NCc2c(OC)cccc2OC)n1)C1CCCC1 [TCMDC-134844] | -44.26%
COc1ccc(C(=O)CCC(=O)N(CCSC(C)(C)C)Cc2ccc(-c3ccc(CNCCc4ccc(S(C)(=O)=O)cc4)cn3)cc2)cc1F [TCMDC-141517] | 33.86%
COc1ccc(-c2nonc2NC(=O)c2cccc(Cl)c2)cc1OC [TCMDC-125401] | 22.75%
CC(C)Sc1nc2c(c(=O)n1Cc1ccco1)C1(CCCCC1)Cc1ccccc1-2 [TCMDC-125100] | 0.5988%
c1cncc(CCNCc2ccc(-c3ccc(CNC4Cc5ccccc5C4)cc3)cc2)c1 [TCMDC-141458] | 22.23%
CN1CCCC(CN2CCN(Cc3ccc(-c4cccc(-c5nc6ccccc6[nH]5)c4)cc3)CC2)C1 (stereo not drawn) [TCMDC-133916] | 44.74%
CN(CCc1ccccc1)c1ncc(-c2cccc(CNCCC3CCCN3C)c2)cn1 (stereo not drawn) [TCMDC-133143] | 92.22%
CC(C)c1ccc(NC(=O)Nc2ccc(Cn3ncc(N4CCCNCC4)c(Cl)c3=O)cc2)cc1 [TCMDC-133325] | -40.87%
COc1cccc2cc(C(=O)N[C@@H](CC(C)C)C(=O)NC3CC[C@@H](C)N(C(=O)Nc4ccncc4)CC3=O)oc12 (stereo partly drawn) [TCMDC-134320] | -6.979%
CN1c2ccc([N+](=O)[O-])cc2C(C)(C)C12C=Cc1cc(Br)cc([N+](=O)[O-])c1O2 (stereo not drawn) [TCMDC-124178] | 98.03%
Oc1ccc(CC2CCCN(c3nc(NCCCOc4ccccc4-c4ccccc4)nc(N4CCNCC4)n3)C2)cc1 (stereo not drawn) [TCMDC-134279] | 106%
Fc1ccc2c(NN=Cc3ccccc3F)ccnc2c1 [TCMDC-142018] | 101.1%
COc1cc(-c2nc(-c3ccccc3)c(-c3ccccc3)[nH]2)ccc1OCCN(C)C [TCMDC-137716] | -85.41%
COc1ccc(-c2ccc(NC(=O)c3cccc(Cl)c3)cc2)cc1CNC(C)C [TCMDC-132524] | 39.19%

SMILES | % Inhibition
O=C(CCc1ccco1)NC1CCN(CC2(c3ccc(Cl)cc3)CCC2)CC1 [TCMDC-124834] | 42.25%
CCCCCCN1CCN(Cc2cccc(NC(=O)c3cc4ccccc4s3)c2)CC1 [TCMDC-134621] | -21.73%
O=C(NCC1CCN(Cc2ccc3c(c2)OCCO3)C1)c1cc(-c2cccc(C(F)(F)F)c2)cs1.O=C(O)C(F)(F)F (stereo not drawn) [TCMDC-134458] | 1.256%
Cc1cccc(C)c1CNc1ccnc2cc(Br)ccc12 [TCMDC-132168] | -25.57%
O=C1CSc2ccc(CNC3CCN(CCc4c(Cl)cnc5ccc(Cl)cc45)CC3)nc2N1 [TCMDC-141959] | 32.4%
O=C(/C=C/c1ccc(Cl)c(Cl)c1)NC1CCC(CN2CCC(c3nc4ccc(O)cc4[nH]3)CC2)CC1 (stereo not drawn) [TCMDC-140227] | 3.463%
COc1ccc(-c2nc(NC(=O)CS(=O)(=O)c3ccc(C)cc3)sc2C)cc1 [TCMDC-124318] | 31.51%
Cc1cc(NC(=O)Nc2ccc(C(C)C)cc2)c2ccccc2n1 [TCMDC-139826] | 6.688%
CC1(C)CN2CCCC2c2cc(NC(=O)/C=C/c3ccccc3Cl)ccc21 (stereo not drawn) [TCMDC-139348] | 26.85%
Cc1cccc(OCC(=O)Nc2cccc(NC(=O)COc3cccc(C)c3)n2)c1 [TCMDC-123837] | 22.25%
CC(C)[C@H](NC(=O)c1ccc(O)c(-c2cccc(C(F)(F)F)c2)c1)C(=O)NCCN1CCCCC1 [TCMDC-140815] | 44.47%
NC(N)=Nc1nc(-c2cccc(NC(=O)CCCCCCCON3C(N)=NC(N)=NC34CCCCC4)c2)cs1 [TCMDC-140420] | -29.14%
COc1cc2c(cc1C(F)(F)F)N(C(=O)Nc1cc(Br)cc(-c3cccnc3)c1)CC2 [TCMDC-139024] | 0.01985%
COc1ccc(-c2ccc(NC(=O)c3ccc(C#N)cc3)cc2)cc1CNC(C)C [TCMDC-132518] | 25.16%
N=C1C=C(N)C(=O)c2ccccc21 [TCMDC-141992] | 106.9%
CCOC(=O)NC1=NC(C)(C)N(OCc2cccc3c2ccc2ccccc23)C(NC(=O)OCC)=N1 [TCMDC-131339] | 9.295%
Cc1cccc2[nH]c(-c3ccc(-c4cccc(CNCCc5ccncc5)c4)cc3)nc12 [TCMDC-132850] | -15.09%
C=CCn1c(SCC(=O)Nc2cc(Cl)ccc2Cl)nc2sc(C)cc2c1=O [TCMDC-124996] | 8.476%
CC(C)N1CCN(C(=O)c2ccc(CNCCCN3CCN(c4cccc(Cl)c4Cl)CC3)s2)CC1 [TCMDC-136520] | 62.19%
COc1cc(C2CCN(CCCCNC(=O)c3ccc(NC(=O)c4ccc(Cl)c(Cl)c4)cc3)CC2)ccc1OC(C)C [TCMDC-138286] | 111.4%
COc1ccc(NC(=O)c2ccc(OCCCCCCCOc3ccc(C(=O)Nc4ccc(OC)c(N5CCN(C)CC5)c4)cc3)cc2)cc1N1CCN(C)CC1 [TCMDC-139007] | 102%
O=C(Nc1cccc(C(F)(F)F)c1)c1cccc(S(=O)(=O)NCC2CCCN(Cc3ccccc3)C2)c1 (stereo not drawn) [TCMDC-133685] | -6.422%
O=S(=O)(c1ccccc1OC(F)(F)F)C1CC2CCC(C1)N2S(=O)(=O)c1cccc(C(F)(F)F)c1 (stereo not drawn) [TCMDC-134266] | 7.024%

SMILES | % Inhibition
CCC(=O)Oc1ccc(NC(=O)c2cccc(OC)c2)cc1 [TCMDC-131408] | 8.36%
O=C(NCCc1cccc(Cl)c1Cl)c1ccc(N2CCN(c3ccncc3)CC2)nc1 [TCMDC-134587] | 10.14%
CC[C@H](C)CNC(=O)c1cncc(-c2ccc(CN(C)C3CCN(C)CC3)cc2)c1 [TCMDC-134233] | 22.49%
COc1ccc(CNCc2ccc(-c3cccc(-c4nc5cccc(C)c5[nH]4)c3)cc2)cc1.O=C(O)C(F)(F)F [TCMDC-132729] | 40.55%
O=C(Nc1ccc(-c2nc3ccccc3[nH]2)cc1)c1cccc(S(=O)(=O)N2CCOCC2)c1 [TCMDC-125263] | -3.664%
O=C(Nc1ccc(Cl)cc1)c1cc(Cl)ccc1NC(=O)C1(c2ccc(Cl)cc2)CCCC1 [TCMDC-136643] | -21.36%
CC(=O)OC[C@H]1O[C@@H](C#Cc2ccccc2)[C@H](OC(C)=O)[C@@H](OC(C)=O)[C@@H]1OC(C)=O [TCMDC-131801] | 35.52%
Cc1cc(N2CCOCC2)nc2ccc(NC(=O)c3ccc(Cl)c([N+](=O)[O-])c3)cc12 [TCMDC-125441] | -11.29%
CCOc1ccc(Br)cc1/C=C/C(=O)Nc1ccc2c(c1)C1CCC2N1C (stereo not drawn) [TCMDC-134191] | -33.77%
CC[C@H]1CN2CC[C@H]1C[C@H]2[C@H](O)c1cc(N2CCCC(C(=O)N(CC)CC)C2)nc2ccc(OC)cc12 (stereo partly drawn) [TCMDC-141434] | 46.24%
CC(=O)Nc1ccc(CN(C)C2CCN(c3cc(NC(=O)c4cccc(C)c4)ccn3)CC2)cc1 [TCMDC-134982] | -8.957%
N#Cc1cccc(-c2cccc(C(=O)NC3CCC(CCN4CCc5ccc(C#N)cc5CC4)CC3)c2)c1 (stereo not drawn) [TCMDC-139681] | -20.07%
CCCCCN1CCCC(NS(=O)(=O)c2ccc(C(=O)Nc3cccc(C(F)(F)F)c3)cc2)C1 (stereo not drawn) [TCMDC-132774] | -2.262%
NCC1CCCN1Cc1ccc(-c2ccc(-c3nc4cc(C(F)(F)F)ccc4[nH]3)s2)cc1.O=C(O)C(F)(F)F (stereo not drawn) [TCMDC-133000] | 16.97%
Nc1c2ccccc2nc2cc(Cl)ccc12 [TCMDC-141999] | 16.16%
O=C(/C=C/c1ccc(Cl)c(Cl)c1)NCCCCCN1CCCN(C(=S)Nc2ccc(Cl)cc2)CC1 [TCMDC-135893] | 2.458%
Clc1cc(Nc2ccnc3ccc(Br)cc23)ccc1Oc1ccc(Cl)c2ccccc12 [TCMDC-123834] | -13.4%
CN(C)c1cccc2c(S(=O)(=O)Nc3cccc(CCN4CCC(N5CCCCC5)CC4)c3)cccc12 [TCMDC-134066] | 76.83%
CC(ON1C(N)=NC(N)=NC1(C)C)c1ccccc1 (stereo not drawn) [TCMDC-131596] | 28.25%
c1ccc(COc2ccccc2COc2ccccc2-c2ccc3cccnc3n2)cc1 [TCMDC-136713] | 16.91%
CNc1ccc(CNCc2cccc(-c3ccc(-c4nc5ccccc5[nH]4)s3)c2)cc1.O=C(O)C(F)(F)F [TCMDC-132977] | -37.37%
CC[C@H](C)CNC(=O)c1ccnc(-c2ccc(CNCCCc3ccccc3)cc2)c1 [TCMDC-134251] | 81.79%
O=C(N[C@H]1CCN(CCc2ccc(O[C@H]3CCNC3)c(Cl)c2)C1)c1ccc(Cl)c(Cl)c1 [TCMDC-141068] | 47.4%
